Out of some 310,000 compounds screened, about 14,000 (4.5%) showed an effect of 50% or more. The effect is printed as a negative number. For the sample, strong results were picked, then their nearest neighbours and some compounds at random.
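Note: peak tail current of the secondary pulse compared with the same well before compound.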

human ether-à-go-go-related gene (hERG) potassium channel, sequence (Q12809 whole entry, looked up): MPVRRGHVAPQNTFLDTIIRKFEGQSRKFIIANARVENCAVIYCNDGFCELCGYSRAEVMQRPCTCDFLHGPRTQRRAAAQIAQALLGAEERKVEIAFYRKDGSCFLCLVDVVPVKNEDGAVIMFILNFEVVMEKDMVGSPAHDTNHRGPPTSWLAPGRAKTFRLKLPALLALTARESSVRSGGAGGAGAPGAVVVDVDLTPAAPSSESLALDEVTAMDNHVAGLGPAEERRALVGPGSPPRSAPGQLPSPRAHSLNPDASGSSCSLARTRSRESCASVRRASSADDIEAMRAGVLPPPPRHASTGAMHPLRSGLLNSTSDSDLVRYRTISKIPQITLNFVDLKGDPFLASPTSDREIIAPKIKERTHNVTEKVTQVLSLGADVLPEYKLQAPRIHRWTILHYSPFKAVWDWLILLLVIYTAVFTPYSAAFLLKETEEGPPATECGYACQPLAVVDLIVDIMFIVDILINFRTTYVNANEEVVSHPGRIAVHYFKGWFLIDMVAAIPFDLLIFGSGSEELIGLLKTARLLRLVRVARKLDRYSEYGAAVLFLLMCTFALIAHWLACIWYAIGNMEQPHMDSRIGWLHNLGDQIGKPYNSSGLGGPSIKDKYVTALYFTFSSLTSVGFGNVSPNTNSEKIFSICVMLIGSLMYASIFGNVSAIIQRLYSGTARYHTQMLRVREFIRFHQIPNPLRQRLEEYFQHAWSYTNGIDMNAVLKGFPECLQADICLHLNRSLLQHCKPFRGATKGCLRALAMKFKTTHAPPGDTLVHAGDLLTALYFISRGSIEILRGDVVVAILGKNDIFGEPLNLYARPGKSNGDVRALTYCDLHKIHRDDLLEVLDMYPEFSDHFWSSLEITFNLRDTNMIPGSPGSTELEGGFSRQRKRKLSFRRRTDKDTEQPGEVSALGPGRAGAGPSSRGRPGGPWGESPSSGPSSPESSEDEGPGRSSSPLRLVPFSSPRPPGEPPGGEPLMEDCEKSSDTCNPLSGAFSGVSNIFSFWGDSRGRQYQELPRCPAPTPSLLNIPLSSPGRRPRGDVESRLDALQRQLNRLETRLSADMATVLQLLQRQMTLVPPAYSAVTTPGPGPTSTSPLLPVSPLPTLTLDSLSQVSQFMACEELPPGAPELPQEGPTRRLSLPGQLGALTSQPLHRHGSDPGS

The assay concerns the target human ether-à-go-go-related gene (hERG) potassium channel (human, UniProt Q12809). Description: primary screen, population patch clamp on CHO cells stably expressing hERG; higher = less effect of the substance.
For `Cc1cccc(NC(=O)Nc2ccc(Cl)c(Cl)c2)n1`, the “hERG current change (%, negative = inhibition) at 10uM” value was 9.38%. Next, `CN(C)CCNC(=O)c1ccccc1-c1ccccc1`: -1.88%; `Cc1cc(Nc2nnnn2-c2ccccc2)n(-c2ccccc2)n1`: -21.8%. Then `Cc1cc(O)cc(O)c1C=NCc1ccco1`, with -8.53%; and `COc1ccc2c(C(=O)c3ccc(C)cc3)n(CCCC(N)=O)[n+]([O-])c2c1`, with -44.2%; and `CC(C)n1c(O)c(N=NC(=O)C2COc3ccccc3O2)c2ccccc21` (stereo not shown), with 12.4%.

With `Cl.O=C(CCN1CCC(c2ccccc2)C1)c1ccccc1` (stereo not shown), the “hERG current change (%, negative = inhibition) at 10uM” value is listed as -35.8%. Then `c1ccc(-n2ncc3c(N4CCCC4)ncnc32)cc1`, with -8.17%. Then `COc1cc(OC)cc(-c2n[nH]c(=S)n2-c2ccc3c(c2)OCO3)c1`, with 15.4%; and `CC1(C)CC(=O)C([N+](=O)[O-])=C(NCCCC(=O)O)C1.O`, with 15%. Then `Cc1cc(C)n(CC(=O)N2CCCC(N3CCN(Cc4ccc5c(c4)OCO5)CC3)C2)n1` (stereo not shown), with -14.2%.

For the compound `O=C(CSc1nc2ccc(NC(=O)C3CCCCC3)cc2s1)NCC1CCCO1` (stereo not shown), the “hERG current change (%, negative = inhibition) at 10uM” value worked out at 2.42%.

Consider `C#CCOCCOCCOCCNc1nc(N2CCN(C(=O)C([C@@H](C)CC)n3cc(C(N)Cc4ccc(O)cc4)nn3)CC2)nc(N2CCN(C(=O)[C@H](CCC(=O)O)n3cc(C(N)[C@H](C)CC)nn3)CC2)n1.Cl` (stereo partly shown), for which the “hERG current change (%, negative = inhibition) at 10uM” value is 4.5%. As to `CCOC(CNc1cc(C)nc2c(-c3ccccc3OC)c(C)nn12)OCC`, the “hERG current change (%, negative = inhibition) at 10uM” value is given as 8.64%. Next, `Fc1ccccc1-c1csc(=Nc2cccnc2)n1CC1CCCO1` (stereo not shown): -16.8%; `Cc1ccc(C(=O)N/C(=C\c2ccccc2)C(=O)NCc2cccnc2)cc1`: -71.9%. Next, `CC1CC(C)CN(CCCNC(=O)Cn2ncc3c([nH]c4ccccc43)c2=O)C1` (stereo not shown): -18%; `CC1(C)C(/C=C/C=C/C=C/C=C2\N(CCCCS(=O)(=O)[O-])c3ccc4ccccc4c3C2(C)C)=[N+](CCCCS(=O)(=O)[O-])c2ccc3ccccc3c21.[Na+]`: -15.5%. Then `O=C(N/N=C/c1cn[nH]c1-c1ccc(Cl)cc1)c1ccc([N+](=O)[O-])cc1`, with -51.5%; and `Cc1ccc(Cl)c(OCCN2CCCC(C)C2)c1.O=C(O)C(=O)O` (stereo not shown), with -41.8%; and `Nc1nonc1C(=Nc1ccc(Br)cc1)NO`, with 8.76%.

On to `COc1ccc(C(=O)N/C(=C/c2ccco2)C(=O)NCc2ccco2)cc1`, for which the “hERG current change (%, negative = inhibition) at 10uM” value was found to be -30.1%. As for `CC(C(=O)Nc1ccccc1-c1ccccc1)N1CCN(S(=O)(=O)c2ccccc2)CC1` (stereo not shown), the “hERG current change (%, negative = inhibition) at 10uM” value is -14.3%.

Turning to `CN1CCN(C(=O)c2ccc3c(c2)N(Cc2ccccc2F)C(=O)c2ccccc2S3=O)CC1` (stereo not shown), the “hERG current change (%, negative = inhibition) at 10uM” value is 5.05%. As for `CCc1ccccc1NC1c2ccccc2C(=O)N1c1cc(C)ccn1` (stereo not shown), the “hERG current change (%, negative = inhibition) at 10uM” value is reported as -1.18%. Then `CCn1c(SCC(=O)Nc2cc(C)on2)nnc1-c1ccc(S(=O)(=O)N2CCN(C)CC2)cc1`, with -23.1%; and `CN(c1ccc(C(=O)N2CCN(Cc3ccc4c(c3)OCO4)CC2)cc1)S(=O)(=O)c1ccccc1`, with -38.3%. On to `O=[N+]([O-])c1ccc(CN2CCN(c3nc4ccccc4s3)CC2)cc1`, for which the “hERG current change (%, negative = inhibition) at 10uM” value is given as -1.07%. Next, `COc1c(C)cc(C(=O)C2CCCN(Cc3cnc(N4CCOCC4)s3)C2)cc1C` (stereo not shown): -8.64%; `COC(=O)c1cc(S(=O)(=O)NCC2CCN(CCc3ccc(OC)cc3)CC2)cn1C`: -61.2%. Then `Cc1onc(-c2ccccc2)c1CNS(=O)(=O)c1cccc(Cl)c1`, with -7.19%; and `O=C(Cn1c(=O)cnc2ccccc21)Nc1cccc(S(=O)(=O)N2CCCCC2)c1`, with -50.3%. Next, `Cc1ccc(N(CC(=O)NCc2ccc(F)cc2)C(=O)c2ccco2)cc1C`: -10.8%.

With `NC(=O)CSc1oc(-c2cccs2)nc1S(=O)(=O)c1ccccc1`, the “hERG current change (%, negative = inhibition) at 10uM” value is given as -15.5%. Then `Cc1ccc(C)c(CSc2ccc3nnc(-c4ccccn4)n3n2)c1`, with -76.5%; and `Cc1cc(C)c(S(=O)(=O)Nc2cccc3nsnc23)c(C)c1`, with -3.18%; and `CN(C)S(=O)(=O)c1cc(C(=O)Nc2ccccc2C(=O)NC2CC2)ccc1Cl`, with -62.2%. With `N#Cc1cccc(C(=O)OCC(=O)N2CCCc3ccccc32)c1`, the “hERG current change (%, negative = inhibition) at 10uM” value is recorded as -1.94%. Next, `O=C(NNC1CC(=O)N(c2ccc(Br)cc2)C1=O)c1ccccn1` (stereo not shown): -4.01%; `CCc1ccc(OCC(=O)NCC(c2ccc(Cl)cc2)N2CCCCC2)cc1` (stereo not shown): -6.4%; `Cc1cc(NC(=O)C(C)SCC(=O)OCc2ccc(Cl)cc2Cl)no1` (stereo not shown): 1.04%. Then `Cc1cccc(NC(=O)CN2C(=O)c3ccccc3C2=O)c1C`, with 0.742%. Next, `Cl.c1ccc2c(Nc3ccc4c(c3)OCCO4)c3c(nc2c1)CCC3`: -52.3%; `Cc1cc(NC(=O)CCC(=O)N(CCc2ccccc2)C(C(=O)NC2CCCC2)c2ccco2)no1` (stereo not shown): -66.1%; `Cc1ccc(CN2C(=O)CNC2=S)cc1`: 9.68%.

`O=C(CCC(=O)N1CCN(c2ccc(F)cc2)CC1)c1ccc(F)cc1`: the “hERG current change (%, negative = inhibition) at 10uM” value is reported as -69.4%.

As for `CCCOc1ccc(CSC2=NCCN2)cc1[N+](=O)[O-]`, the “hERG current change (%, negative = inhibition) at 10uM” value was -66.7%. Next, `COc1ccc2c(c1)CC/C(=C/c1ccccn1)C2=O`: 3.19%. Then `Cc1cc(/C=C2/C(=O)N(C)C(=S)N2C)ccc1N1CCCC1`, with 7.27%; and `CC(C)(C)c1ccc(C(=O)NNc2ccc(F)cc2F)cc1`, with 9.96%; and `COc1ccc(CNC(=S)NCc2ccc(F)cc2)cc1`, with -23.5%. On to `CC(=O)c1sc(NC(=O)CCS(=O)(=O)c2ccccc2)nc1C`, for which the “hERG current change (%, negative = inhibition) at 10uM” value was 8.51%.
